Measured values as given in PubChem BioAssay (EPA / NIEHS).
Where “and” joins values, the source holds several entries; their conditions need not be identical. Equal entries are not always repeated. Records with an inconclusive call do not appear. More than one record can exist for a structure, and the calls need not agree. Calls of active or inactive are those of the source. Rule for the calls, unless noted: active = hit-call score of the fitted dose curve at least 0.9, where 1 is the maximum; inactive = score below 0.9.

What was measured:
[1] = CCTE_Shafer_MEA_dev_firing_rate_mean: CCTE's Neural Network Formation Assay for Mean Firing Rate, Shafer Lab (AID 2284031);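 for AC50: curve fitted for loss of firing so AC50 reflects decreased mean firing rate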
Method in brief: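 Primary rat cortical neurons on 48-well, 16-electrode MEAs (PEI-coated, laminin at plating), exposed from day 0 with compound renewed at DIV 5 and 9. Spikes recorded DIV 5, 7, 9, 12; well-mean firing rate collapsed to trapezoidal AUC, loss-of-signal vs DMSO.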

[2] = CCTE_Shafer_MEA_dev_per_burst_spike_percent: CCTE's Neural Network Formation Assay for Percent of Spikes in a Burst, Shafer Lab (AID 2284032);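 for AC50: fitted as a decrease in burst spike percentage below DMSO baseline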
Method in brief: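 Rat primary cortical neurons on 16-electrode MEA wells, dosed from plating day 0 for 12 days with renewal on DIV 5 and 9; spikes-in-bursts percentage averaged over bursting electrodes, collapsed as AUC across days 5, 7, 9, 12; loss direction versus DMSO.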

[3] = CCTE_Shafer_MEA_dev_active_electrodes_number: CCTE's Neural Network Formation Assay for Number of Active Electrodes, Shafer Lab (AID 2284040; active = hit-call score of the fitted dose curve at least 0.9, where 1 is the maximum;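 for AC50: potency for loss of active electrodes versus DMSO so lower counts are hits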)
Method in brief: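 Rat cortical primary cultures, 1.5 x 10^5 cells/well, PEI-coated MEA, laminin drop. Continuous exposure DIV 0–12; full media/compound change DIV 5, 9. Readout: electrodes with mean firing ≥5 spikes/min; AUC across days; loss vs DMSO.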

[4] = CCTE_Shafer_MEA_dev_bursting_electrodes_number: CCTE's Neural Network Formation Assay for Number of Bursting Electrodes, Shafer Lab (AID 2284043; active = hit-call score of the fitted dose curve at least 0.9, where 1 is the maximum;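 for AC50: potency is for loss of bursting electrodes relative to DMSO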)
Method in brief: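 Primary rat cortical neurons plated on 16-electrode MEA wells, exposed from day 0 with compound renewed at DIV 5 and 9. Electrodes bursting ≥1 burst per 2 min counted on days 5, 7, 9 and 12; trapezoidal AUC across days, fitted for loss versus DMSO.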

[5] = CCTE_Shafer_MEA_dev_per_burst_interspike_interval: CCTE's Neural Network Formation Assay for Burst Interspike Interval, Shafer Lab (AID 2284044);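 note: mean spike spacing inside bursts as AUC over recordings on days 5 7 9 12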;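 for AC50: potency for a decrease of within-burst interspike interval below DMSO level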
Method in brief: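 Spontaneous activity of maturing rat cortical networks is recorded on DIV 5, 7, 9 and 12 under chronic compound exposure beginning at plating. Endpoint: burst interspike interval well-mean, collapsed into trapezoidal AUC and fitted in the negative direction relative to DMSO.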

[6] = CCTE_Shafer_MEA_dev_burst_duration_mean: CCTE's Neural Network Formation Assay for Mean Burst Duration, Shafer Lab (AID 2284045);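 for AC50: curve fitted for loss meaning shorter burst duration than DMSO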
Method in brief: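 Primary rat cortical neurons on 48-well 16-electrode MEA plates, exposed from day 0 with renewal at DIV 5 and 9; spontaneous activity recorded on days 5, 7, 9, 12. Well-mean burst duration across bursting electrodes, collapsed as trapezoidal AUC; DMSO baseline.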

[7] = CCTE_Shafer_MEA_dev_interburst_interval_mean: CCTE's Neural Network Formation Assay for Mean Interburst Interval, Shafer Lab (AID 2284046);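 note: well-mean interburst interval of bursting electrodes as AUC over four recording days; curve fitted for decrease in interburst interval relative to DMSO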
Method in brief: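 Recordings on days 5, 7, 9 and 12 give well-mean interburst interval across actively bursting electrodes, summarized as area under the curve. Cultures: rat cortical neurons, continuous exposure from day 0, compound renewed at feeds; decrease analyzed versus DMSO.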

[8] = CCTE_Shafer_MEA_dev_inter_network_spike_interval_mean: CCTE's Neural Network Formation Assay for Mean Inter-network Spike Interval, Shafer Lab (AID 2284047)
Method in brief: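 Primary rat cortical neurons on 16-electrode MEA wells, exposed from plating day 0 through DIV 12, compound renewed at DIV 5 and 9 media changes. Mean interval between network-spike peaks recorded DIV 5, 7, 9, 12; collapsed as trapezoidal AUC, fitted downward versus DMSO.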

[9] = CCTE_Shafer_MEA_dev_network_spike_number: CCTE's Neural Network Formation Assay for Number of Network Spikes, Shafer Lab (AID 2284048);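 for AC50: fit as a loss of signal meaning fewer network spikes than DMSO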
Method in brief: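 Primary rat cortical neurons on PEI/laminin 48-well MEA plates, dosed from plating day 0 for 12 days, renewed at DIV 5 and 9. Network spike counts recorded DIV 5, 7, 9, 12, collapsed as trapezoidal AUC; DMSO baseline.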

[10] = CCTE_Shafer_MEA_dev_network_spike_peak: CCTE's Neural Network Formation Assay for Mean Number of Electrodes in Network Spike, Shafer Lab (AID 2284049);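 for AC50: fitted for loss of signal meaning fewer electrodes in network spikes than DMSO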
Method in brief: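 Network-spike peak electrode count from recordings on days 5, 7, 9 and 12 was combined as trapezoidal area under the curve. Rat cortical cultures were treated continuously from plating, with compound renewed at each feed (DIV 5, 9); fits versus DMSO.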

[11] = CCTE_Shafer_MEA_dev_spike_duration_mean: CCTE's Neural Network Formation Assay for Mean Spike Duration, Shafer Lab (AID 2284051);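 note: mean network spike duration pooled as area under curve over DIV 5 to 12 recordings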;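 for AC50: potency for a decrease in mean network spike duration versus DMSO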
Method in brief: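 Primary rat cortical neurons on 16-electrode MEA wells (PEI-coated, laminin in plating drop), exposed from plating through DIV 12 with compound renewed at DIV 5 and 9. Mean network-spike duration recorded DIV 5, 7, 9, 12; trapezoidal AUC across days, DMSO baseline.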

[12] = CCTE_Shafer_MEA_dev_network_spike_duration_std: CCTE's Neural Network Formation Assay for Standard Deviation of Network Spike Duration, Shafer Lab (AID 2284052);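 note: area under curve of spike duration SD across recording days 5 to 12; hits are decreases in network spike duration SD versus DMSO vehicle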
Method in brief: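 Primary rat cortical neurons on PEI-coated 16-electrode MEA wells, exposed from plating day 0 through day 12 with compound renewed at DIV 5 and 9. Network spike duration SD recorded on days 5, 7, 9, 12, collapsed as trapezoidal AUC; loss-of-signal fit versus DMSO.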

[13] = CCTE_Shafer_MEA_dev_per_network_spike_spike_number_mean: CCTE's Neural Network Formation Assay for Mean Number of Spikes in a Network Spike, Shafer Lab (AID 2284053);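 for AC50: fitted as decrease in spikes per network spike relative to DMSO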
Method in brief: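 Primary rat cortical neurons on 48-well, 16-electrode MEA plates were exposed from plating to DIV 12, with dosing renewed on DIV 5 and 9. Spikes per network spike (0.05 s peak window) were recorded on DIV 5, 7, 9 and 12 and collapsed as trapezoidal AUC versus DMSO.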

[14] = CCTE_Shafer_MEA_dev_per_network_spike_spike_percent: CCTE's Neural Network Formation Assay for Percent of Spikes in a Network Spike, Shafer Lab (AID 2284054)
Method in brief: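 Rat primary cortical neurons were grown on 48-well MEA plates (16 electrodes/well), exposed from plating day 0 through day 12, with treatment renewed on DIV 5 and 9. Percent of spikes within 0.05 s network-spike peaks was measured, summarised as AUC across days 5, 7, 9, 12.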

[15] = target: Estrogen receptor (Homo sapiens) (UniProt P03372); experiment: CCTE_Deisenroth_AIME_384WELL_LUC_Active: CCTE's 384-well Estrogen Receptor Transactivation Assay with AIME metabolic competence (ERTA luciferase; metabolism positive), Deisenroth Lab (AID 2284030; active = hit-call score of the fitted dose curve at least 0.9, where 1 is the maximum)
Sequence of Estrogen receptor (Homo sapiens) (P03372 whole entry, looked up): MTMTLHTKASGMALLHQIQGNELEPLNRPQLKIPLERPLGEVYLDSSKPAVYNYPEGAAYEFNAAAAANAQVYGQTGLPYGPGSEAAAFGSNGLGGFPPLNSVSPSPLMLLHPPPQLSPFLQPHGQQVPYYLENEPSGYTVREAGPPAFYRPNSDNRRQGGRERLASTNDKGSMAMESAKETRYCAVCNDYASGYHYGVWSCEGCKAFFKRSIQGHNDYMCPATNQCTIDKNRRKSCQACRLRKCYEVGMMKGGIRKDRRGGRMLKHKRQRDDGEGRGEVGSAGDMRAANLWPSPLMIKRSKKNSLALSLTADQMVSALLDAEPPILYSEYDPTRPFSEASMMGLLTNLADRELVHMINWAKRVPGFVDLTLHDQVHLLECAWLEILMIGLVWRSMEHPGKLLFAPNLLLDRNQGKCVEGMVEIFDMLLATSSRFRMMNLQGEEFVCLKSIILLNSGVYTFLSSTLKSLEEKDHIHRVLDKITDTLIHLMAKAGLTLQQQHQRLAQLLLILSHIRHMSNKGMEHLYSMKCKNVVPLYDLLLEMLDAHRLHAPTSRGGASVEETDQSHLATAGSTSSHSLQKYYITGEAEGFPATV
Method in brief: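 Estrogenic luciferase signal in VM7Luc4E2 cells is measured at 24 hour, after chemicals have been preconditioned 2 hours with PB/BNF-induced rat hepatic S9 in alginate. Gain of signal is fitted relative to 17beta-estradiol, across 0.002 - 200 uM.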

[16] = CCTE_Deisenroth_AIME_384WELL_CTox_Active: Cytotoxicity Assessment (CTOX) in CCTE's 384-well Estrogen Receptor Transactivation Assay with AIME metabolic competence (metabolism positive), Deisenroth Lab (AID 2284037; active = hit-call score of the fitted dose curve at least 0.9, where 1 is the maximum;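 note: chemicals first conditioned 2 h by alginate-bound induced rat liver S9 before cells; activity means signal loss indicating cell death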)
Method in brief: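 Chemicals pre-incubated 2 hours with alginate-immobilised phenobarbital/beta-naphthoflavone-induced male Sprague Dawley rat liver S9, then conditioned medium applied 24 hour to VM7Luc4E2 cells. Viability by fluorogenic protease substrate; 10-point series 0.002 - 200 uM.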

[17] = target: Estrogen receptor (Homo sapiens) (UniProt P03372); experiment: CCTE_Deisenroth_AIME_384WELL_LUC_Inactive: CCTE's 384-well Estrogen Receptor Transactivation Assay without AIME metabolic competence (ERTA luciferase; metabolism negative), Deisenroth Lab (AID 2284038; active = hit-call score of the fitted dose curve at least 0.9, where 1 is the maximum;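 note: VM7Luc4E2 breast cells given medium preincubated 2 h with S9-free microspheres; hits raise estrogen receptor luciferase signal so potencies reflect agonists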)
Method in brief: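 Chemicals (10-point series, 0.002 - 200 uM) were incubated 2 hours with alginate-water microsphere lids lacking S9, then the conditioned medium was transferred to VM7Luc4E2 breast cells for 24 hour. Luciferase induction was read by bioluminescence, fitted upward relative to 17beta-estradiol.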

[18] = target: Estrogen receptor (Homo sapiens) (UniProt P03372); experiment: CCTE_Deisenroth_AIME_384WELL_LUC_Shift: CCTE's 384-well Estrogen Receptor Transactivation Assay with AIME metabolic competence data shift (ERTA luciferase; difference in metabolism positive and negative), Deisenroth Lab (AID 2284041);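 note: shift is response with S9 minus without S9 so positive means metabolism raised ER signal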
Method in brief: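 Chemicals (0.002–200 uM, 10 points) pre-incubated 2 h with alginate-encapsulated induced male Sprague Dawley rat liver S9 or S9-free, then medium applied 24 h to VM7Luc4E2 cells; luciferase. Endpoint is per-concentration difference, S9-positive minus negative.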

[19] = CCTE_Deisenroth_AIME_96WELL_CTox_Inactive: Cytotoxicity Assessment (CTOX) in CCTE's 96-well Estrogen Receptor Transactivation Assay without AIME metabolic competence (metabolism negative), Deisenroth Lab (AID 2284029; active = hit-call score of the fitted dose curve at least 0.9, where 1 is the maximum)
Method in brief: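 Chemicals (10-point series, 0.002-200 uM) were incubated 2 h with alginate-water microspheres lacking S9. The conditioned medium was then transferred onto VM7Luc4E2 cells for 24 h. Viability was measured by protease-substrate cleavage to a fluorescent probe, with loss of signal fitted bidirectionally; n≥4 experimental replicates.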

Measured: AC50

CC(O)CO (configuration not stated)
inactive: [1] | [2] | [3] | [4] | [5] | [6] | [7] | [8] | [9] | [10] | [11] | [12] | [13] | [14]

CC#C[C@]1(O)CC[C@H]2[C@@H]3CCC4=CC(=O)CCC4=C3[C@@H](c3ccc(N(C)C)cc3)C[C@@]21C
inactive: [15] | [1] | [16] | [17] | [18] | [6] | [7] | [8] | [9] | [12]
active: [1] 8.04 µM | [2] 6.81 µM and 22.9 µM | [3] 4.73 µM and 17.8 µM | [4] 2.8 µM and 15 µM | [5] 4.01 µM and 5.66 µM | [6] 2.98 µM | [7] 2.69 µM | [9] 8.75 µM | [10] 2.53 µM and 22.2 µM | [11] 4.55 µM and 21.8 µM | [12] 8.66 µM | [13] 1.38 µM and 15 µM | [14] 3.55 µM and 23.1 µM

CC(C)(C)c1ccc(O)c(C(C)(C)C)c1
active: [19] 163 µM | [16] 171 µM | [18] 77.6 µM

c1ccc2cc3c(ccc4ccccc43)cc2c1
active: [15] 53.8 µM | [18] 64.2 µM | [10] 10 µM
inactive: [19] | [1] | [2] | [3] | [4] | [5] | [6] | [7] | [8] | [9] | [11] | [12] | [13] | [14]
